Screening results from PubChem BioAssay.
RmlC RmlD mix = RmlC and RmlD coupled enzyme inhibitors, primary screen, biochemical, 384-well, compound mixtures, retest. RmlC/RmlD coupled enzyme inhibition, 384-well mixture HTS. 0.39% of 110,000 active. inhibition, % at 5.5 µM; in the data active = inhibition above about 30%, passing the limit was not always enough; inconclusive = no clear call, values can overlap the other calls
HIV RNase H inh-1 = HIV-1 RT RNase H inhibitors, primary screen, biochemical, fluorescence; inhibition, % at 10 µM; 1.9% of 65,000 active; Gag-Pol polyprotein (Human immunodeficiency virus type 1 group M subtype B (isolate …; RT-RNase H RNA/DNA duplex cleavage; in the data active = inhibition above about 50%
HIV RNase H inh-2 = HIV-1 RT RNase H inhibitors, retest, confirmation, biochemical; shares compounds with HIV RNase H inh-1; Recombinant RT RNase H, fluorescent RNA/DNA duplex cleavage; 39% of 1,000 active; inhibition, % at 10 µM; AID 651, 2007; in the data active = inhibition above about 48%; inconclusive = no clear call, values can overlap the other calls
Each line names hits and unclear results; the compound was inactive in the other large screens (follow-up assays come after a bar, where shown). The entries come from a sample that favours hits as a whole.

COc1cc(/C=C/C(=O)CC(=O)/C=C/c2ccc(O)c(OC)c2)ccc1O	HIV RNase H inh-1 83 | HIV RNase H inh-2 57
CNc1sc(C(=O)c2cccs2)c(N)c1-c1nc2ccccc2s1	HIV RNase H inh-1 75 (no result: RmlC RmlD mix) | HIV RNase H inh-2 inactive
C=CCn1c(=O)c(C(=O)Nc2nnc(C)s2)c(O)c2ccccc21	HIV RNase H inh-1 83 (no result: RmlC RmlD mix) | HIV RNase H inh-2 98
Cc1ccc2nc(SCc3nnc(-c4ccccc4Br)o3)[nH]c2c1	none (no result: HIV RNase H inh-1)
COc1ccc(CCNC(=O)c2c(O)c3cccc4c3n(c2=O)CC4)cc1	HIV RNase H inh-1 83 | HIV RNase H inh-2 67
Cn1c(SCC(=O)c2ccccc2)nnc1-c1cccc(N)c1	none (no result: HIV RNase H inh-1)
c1ccc(OCc2nn3c(C4CCCCC4)nnc3s2)cc1	HIV RNase H inh-1 64 | HIV RNase H inh-2 inactive
CC1(C)CC(=O)C2=C(C1)c1c(ccc3ccccc13)NC2c1ccc(Br)o1 (stereo unspecified)	none (no result: HIV RNase H inh-1)
O=c1/c(=C/c2ccccn2)sc2nc3ccccc3n12	HIV RNase H inh-1 60 (no result: RmlC RmlD mix) | HIV RNase H inh-2 79
Cc1cccc(-n2c(C)cc(/C=N/n3cnnc3)c2C)c1	none (no result: HIV RNase H inh-1)
CCOc1ccc(C2C(=O)N(C3CCCCC3)CC(=O)N2CC2CCCO2)cc1OC (stereo unspecified)	none (no result: RmlC RmlD mix)
CCc1ccc(NC(=O)CSc2nnc(COc3ccc4c(c3)CCCC4)o2)cc1	none (no result: HIV RNase H inh-1)
COC(=O)c1ccccc1NC(=O)CN1C(=O)C2CCCN2c2ncc(Cl)cc21 (stereo unspecified)	HIV RNase H inh-1 60 | HIV RNase H inh-2 inconclusive
C=CCOC(=O)COc1ccc2c(C)c(CC)c(=O)oc2c1	none
CC1CN(C(=O)c2cc3c(s2)CCC3)CC(C)O1 (stereo unspecified)	none
COC(=O)c1ccc(Cn2nnc3c(sc4nc(N5CCOCC5)c5c(c43)CCCC5)c2=O)o1	none (no result: RmlC RmlD mix)
C=C1CCN(c2ccc(C(=O)NCc3ccc(OC)cc3)cc2[N+](=O)[O-])CC1	none (no result: HIV RNase H inh-1)
c1ccc(-n2c(-c3ccco3)nnc2N2CCOCC2)cc1	none
Cc1oc2cc(OCC(=O)O)ccc2c(=O)c1Oc1ccccc1	none
CC1=C(OC(=O)c2ccccc2)C(C)(C)C(c2ccc(Br)cc2)OC1=O (stereo unspecified)	none (no result: HIV RNase H inh-1)
O=C(NCc1ccco1)C1(c2ccc(Br)cc2)CCCC1	none (no result: HIV RNase H inh-1)
COc1ccccc1-c1cc(C(=O)N2CCN(c3ccc(F)cc3)CC2)no1	HIV RNase H inh-1 72 | HIV RNase H inh-2 inactive
COC(=O)C1=C(C(=O)OC)[C@@H]2N(C)c3ccccc3[C@@]23C[C@@H](C(=O)OC)N(C(=O)c2cc(C)oc2C)C3=N1	none (no result: HIV RNase H inh-1)
CC1=C(C#N)CCC(=O)N1Cc1ccc(C)cc1	none (no result: HIV RNase H inh-1)
CSc1nnc2c3cc(C)ccc3n(Cc3ccccc3)c2n1	HIV RNase H inh-1 50.2 | HIV RNase H inh-2 inactive
CCCC(=O)N1CCN(c2ccc(NC(=S)NC(=O)CC)cc2)CC1	none (no result: HIV RNase H inh-1)
N#Cc1c(N)nc(SCC(=O)NC2CCCCC2)c(C#N)c1-c1ccc(Cl)cc1	HIV RNase H inh-1 81.8 | HIV RNase H inh-2 58.8
OCCn1nc2c3ccccc3nc-2n(-c2ccccc2)c1=S	HIV RNase H inh-1 89.0 | HIV RNase H inh-2 inactive
O=S(=O)(c1ccccc1)N1CCN(S(=O)(=O)c2ccccc2)C1	none
Cc1ccc(NC(=O)c2cc([N+](=O)[O-])ccc2NCc2cccnc2)cc1	none (no result: HIV RNase H inh-1)
CCC(C)c1ccc(O)c(N)c1 (stereo unspecified)	HIV RNase H inh-1 60.0 | HIV RNase H inh-2 inactive
CCSc1ccccc1C(=O)Nc1nncs1	HIV RNase H inh-1 56.0 | HIV RNase H inh-2 inactive
Cc1ccc(C2c3c(oc4ccccc4c3=O)C(=O)N2CCCN2CCOCC2)o1 (stereo unspecified)	none (no result: HIV RNase H inh-1)
O=C(CSc1ncn[nH]1)c1ccccc1	HIV RNase H inh-1 70 | HIV RNase H inh-2 67
Cc1ccc(-c2nnn(CC(=O)NCC3CC3)n2)o1	none (no result: HIV RNase H inh-1)
Cc1cc([N+](=O)[O-])cnc1NC(C)c1ccccc1 (stereo unspecified)	none (no result: HIV RNase H inh-1)
Cc1nc2ccc(-c3nc4ccccc4o3)cc2[nH]1	none (no result: HIV RNase H inh-1)
O=c1[nH]c2cc3c(cc2cc1C(c1nnnn1C1CCCC1)N1CCSCC1)OCCO3 (stereo unspecified)	HIV RNase H inh-1 60.6 (no result: RmlC RmlD mix) | HIV RNase H inh-2 inactive
Cc1noc(C)c1COC(=O)CCCc1c[nH]c2ccccc12	none (no result: RmlC RmlD mix)
COC(=O)c1c(NC(=O)c2ccc(Br)o2)sc(C)c1C	HIV RNase H inh-1 74 | HIV RNase H inh-2 inactive
N#CC1=C(N)SC2(CCCCC2)SC1c1ccccc1 (stereo unspecified)	HIV RNase H inh-1 59 | HIV RNase H inh-2 inactive
O=C(NCCCCc1ccccc1)C1CC(c2ccc(C(F)(F)F)cc2)=NO1 (stereo unspecified)	none (no result: HIV RNase H inh-1)
Cc1ccc(C2CC(=O)NC(SCC(=O)Nc3nccs3)=C2C#N)cc1 (stereo unspecified)	none (no result: HIV RNase H inh-1)
CC(=O)Nc1ccc(S(=O)(=O)NC(=O)C23CC4CC(CC(C4)C2)C3)cc1	none
COc1ccc(N=c2ssnc2Cl)cc1	none (no result: HIV RNase H inh-1)
CCCCCCC(=O)N1CCC(c2nc3c(nnn3Cc3ccccc3Cl)c(=O)[nH]2)CC1	none
Cc1c(NC(=O)Oc2ccccc2)sc(=S)n1C	HIV RNase H inh-1 58.9 | HIV RNase H inh-2 inactive
O=C(N/N=C\c1cc(Br)cs1)C1COc2ccccc2O1 (stereo unspecified)	none (no result: HIV RNase H inh-1)
CCOCCn1c(SCCCc2ccccc2)nc2c1c(=O)[nH]c(=O)n2C	none
Cc1cc(-c2nc3c4c5c(sc4[nH]c(=O)n3n2)CCC5)c(C)o1	HIV RNase H inh-1 81 | HIV RNase H inh-2 inconclusive
CCN(CC)C1=CC(=O)OC12CCCCC2	HIV RNase H inh-1 55 | HIV RNase H inh-2 65
C[C@H](NC(CCc1ccccc1)C(=O)O)C(=O)N1CCC[C@H]1C(=O)O (stereo partly specified)	none (no result: HIV RNase H inh-1)
CCOC(=O)c1sc(NC(=O)CSc2nnc3c4ccccc4n(CC)c3n2)nc1C	HIV RNase H inh-1 74.0 (no result: RmlC RmlD mix) | HIV RNase H inh-2 inactive
CC(C)(C)c1ccc(SCC(N)=O)cc1	none
c1ccc2c(c1)nc1n2C2(N3CCOCC3)CCCC2C1N1CCOCC1 (stereo unspecified)	none (no result: RmlC RmlD mix)
COc1ccc(OC)c(-n2c(C)ccc2-c2ccc(S(C)(=O)=O)cc2)c1	none (no result: HIV RNase H inh-1)
CCOC(=O)c1c(NC(=O)CSc2nnc(C)s2)sc2c1CCCCC2	none (no result: HIV RNase H inh-1)
CC1=NN(/C(=N\c2nnc(C)s2)Nc2ccc(C(C)(C)C)cc2)[C@H](c2ccc(C)cc2)S1	none (no result: HIV RNase H inh-1)
CCC[C@@H]1CCCO[C@@](C(=O)NCc2cc(C)n(C)n2)(C(F)(F)F)C1	none (no result: HIV RNase H inh-1)
O=C1CC(N2CCN(c3ccc(O)cc3)CC2)C(=O)N1Cc1cccs1 (stereo unspecified)	HIV RNase H inh-1 81 | HIV RNase H inh-2 inactive
CCOC(=O)N1CCN(C(=O)CN(Cc2ccc(Cl)cc2)S(=O)(=O)c2ccc(C)cc2)CC1	none (no result: HIV RNase H inh-1)
CCCCc1c(C)c(C#N)c2[nH]c3ccccc3n2c1=O	none (no result: HIV RNase H inh-1)
Cc1cc2c(c(=O)n1CCc1ccccc1)C(c1ccco1)C(C#N)=C(N)O2 (stereo unspecified)	none (no result: HIV RNase H inh-1)
CC(C)Cn1c(N)c(C(=O)COC(=O)c2cc(-c3ccccc3)nc3ccccc23)c(=O)n(C)c1=O	none (no result: HIV RNase H inh-1)
CCNC(=O)/C(=C/c1ccco1)NC(=O)/C=C/c1ccccc1	none (no result: HIV RNase H inh-1)
CC(=O)NCCn1c(SCc2ccc(C)cc2C)nc2ccccc2c1=O	none (no result: HIV RNase H inh-1)
CCn1c(SCC(=O)Nc2oc(-c3ccccc3)c(-c3ccccc3)c2C#N)nnc1-c1cc(OC)cc(OC)c1	none (no result: HIV RNase H inh-1)
Cc1ccc(C)n1-c1sc2c(c1C#N)CCCC2	none (no result: HIV RNase H inh-1)
COc1ccc(-c2nnc3sc(COc4ccccc4)nn23)cc1	none
CCCCNC(=O)c1c(N)n(Cc2ccc3c(c2)OCO3)c2nc3ccccc3nc12	none (no result: HIV RNase H inh-1)
